Test in all cases: DAPPL (digital affinity profiling via proximity ligation, sequencing); 10 mM Tris-HCl pH 7.5, 50 mM NaCl, 1 mM DTT, 4% glycerol, room temperature, 30 min; GST-TFs on glutathione beads, 16-mer random dsDNA library, 0.1% formaldehyde crosslink after washing; high values mean tight binding
Holding throughout (details): protein: recombinant; tags: N-terminal GST; dsDNA, one strand shown

Assay [1] addresses T1, ELK1 (Homo sapiens, UniProt P19419 1-428).
T1 sequence: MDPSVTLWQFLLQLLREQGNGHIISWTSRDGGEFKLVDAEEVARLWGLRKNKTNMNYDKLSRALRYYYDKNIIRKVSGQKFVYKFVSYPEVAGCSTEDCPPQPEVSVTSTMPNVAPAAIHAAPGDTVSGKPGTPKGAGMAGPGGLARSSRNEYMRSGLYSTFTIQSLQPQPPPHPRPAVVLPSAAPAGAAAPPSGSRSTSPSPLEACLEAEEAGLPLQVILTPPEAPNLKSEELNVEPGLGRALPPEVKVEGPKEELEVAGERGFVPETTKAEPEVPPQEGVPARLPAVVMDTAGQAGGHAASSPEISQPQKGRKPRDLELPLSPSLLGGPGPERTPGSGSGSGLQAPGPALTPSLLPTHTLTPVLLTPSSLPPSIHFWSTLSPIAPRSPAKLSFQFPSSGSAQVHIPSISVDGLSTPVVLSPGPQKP
The method in brief:
(§1)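 GST fusions of human transcription factors were expressed in yeast and captured with glutathione beads. Once given DNA barcodes and pooled alongside a tag-only sample, they were incubated for 30 min at room temperature with 200 nmole of a random double-stranded 16-mer DNA library in Tris/NaCl/DTT/glycerol buffer, then washed, crosslinked (0.1% formaldehyde), proximity-ligated, PCR-amplified and sequenced on an Illumina NextSeq500. The binding signal of each hexamer is its read frequency for a factor divided by its frequency for the tag-only sample.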

Assay [2] deals with T2, ERG (Homo sapiens, UniProt P11308 1-479).
T2 sequence: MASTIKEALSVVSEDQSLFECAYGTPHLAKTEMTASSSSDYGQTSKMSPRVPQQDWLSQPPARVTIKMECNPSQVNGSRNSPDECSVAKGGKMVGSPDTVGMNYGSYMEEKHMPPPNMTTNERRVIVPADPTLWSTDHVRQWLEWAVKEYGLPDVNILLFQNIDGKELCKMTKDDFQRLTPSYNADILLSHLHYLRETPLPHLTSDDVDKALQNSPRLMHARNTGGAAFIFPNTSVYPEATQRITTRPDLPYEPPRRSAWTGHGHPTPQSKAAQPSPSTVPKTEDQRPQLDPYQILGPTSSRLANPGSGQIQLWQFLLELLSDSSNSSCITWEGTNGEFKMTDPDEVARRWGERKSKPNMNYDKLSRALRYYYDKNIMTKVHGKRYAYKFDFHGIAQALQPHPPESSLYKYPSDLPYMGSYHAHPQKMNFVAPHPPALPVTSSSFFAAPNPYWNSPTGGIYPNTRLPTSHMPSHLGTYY
The method, boiled down:
as §1

Assay [3] deals with ELF1 (Homo sapiens, UniProt P32519 1-619). The method, boiled down: as §1
Assay [4] deals with T3, EHF (Homo sapiens, UniProt Q9NZC4 1-300).
T3 sequence: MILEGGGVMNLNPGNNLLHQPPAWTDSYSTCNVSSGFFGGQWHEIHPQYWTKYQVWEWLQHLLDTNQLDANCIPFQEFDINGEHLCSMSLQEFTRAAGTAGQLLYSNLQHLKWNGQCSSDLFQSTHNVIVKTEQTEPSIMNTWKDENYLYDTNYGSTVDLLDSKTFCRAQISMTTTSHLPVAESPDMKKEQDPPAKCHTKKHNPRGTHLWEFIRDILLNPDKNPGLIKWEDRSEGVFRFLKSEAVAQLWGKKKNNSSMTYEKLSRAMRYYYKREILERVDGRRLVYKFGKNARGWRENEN
The method in brief:
as §1

The target of assay [5] is SPI1 (Homo sapiens, UniProt P17947 1-270). The method, boiled down: as §1
For assay [6], the target named is SPIB (Homo sapiens, UniProt Q01892 1-262). The method in brief:
as §1

Assay [7] deals with T4, FEV (Homo sapiens, UniProt Q99581 1-238).
T4 sequence: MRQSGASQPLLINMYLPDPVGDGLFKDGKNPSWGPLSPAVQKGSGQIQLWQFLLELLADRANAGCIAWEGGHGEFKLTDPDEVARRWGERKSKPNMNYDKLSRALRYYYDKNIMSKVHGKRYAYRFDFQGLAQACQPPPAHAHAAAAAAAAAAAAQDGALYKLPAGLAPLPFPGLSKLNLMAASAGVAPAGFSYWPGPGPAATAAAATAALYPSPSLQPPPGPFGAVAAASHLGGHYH
The method in brief: as §1

In assay [8] the target is ETV5 (Homo sapiens, UniProt P41161 1-510). The method in brief:
as §1

Assay [9] addresses ELF4 (Homo sapiens, UniProt Q99607 1-663). The method in brief:
as §1

Assay [10] has as its target T5, ELK4 (Homo sapiens, UniProt P28324-2 1-405).
T5 sequence: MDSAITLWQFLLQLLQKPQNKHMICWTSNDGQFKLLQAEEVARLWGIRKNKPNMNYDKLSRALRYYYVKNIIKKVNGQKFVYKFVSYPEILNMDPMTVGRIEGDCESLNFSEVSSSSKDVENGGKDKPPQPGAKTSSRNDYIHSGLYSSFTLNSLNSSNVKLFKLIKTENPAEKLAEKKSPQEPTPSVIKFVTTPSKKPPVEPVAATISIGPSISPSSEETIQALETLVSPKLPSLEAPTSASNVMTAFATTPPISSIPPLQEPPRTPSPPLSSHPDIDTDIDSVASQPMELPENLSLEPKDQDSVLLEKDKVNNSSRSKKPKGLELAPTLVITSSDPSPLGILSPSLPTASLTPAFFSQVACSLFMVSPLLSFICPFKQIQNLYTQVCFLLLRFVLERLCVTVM
The method, boiled down:
as §1

Assay [11] concerns the target T6, ETV2 (Homo sapiens, UniProt O00321 1-342).
T6 sequence: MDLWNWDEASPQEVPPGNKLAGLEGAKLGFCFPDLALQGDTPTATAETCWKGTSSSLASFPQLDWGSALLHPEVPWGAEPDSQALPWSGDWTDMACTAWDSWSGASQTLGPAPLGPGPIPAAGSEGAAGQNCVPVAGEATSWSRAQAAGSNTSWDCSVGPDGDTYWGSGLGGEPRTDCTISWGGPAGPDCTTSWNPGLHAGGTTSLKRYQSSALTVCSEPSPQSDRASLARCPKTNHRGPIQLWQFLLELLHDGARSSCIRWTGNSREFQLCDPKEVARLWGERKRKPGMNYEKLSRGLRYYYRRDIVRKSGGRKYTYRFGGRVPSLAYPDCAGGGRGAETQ
The method, boiled down:
as §1

The target in assay [12] is T7, ELF3 (Homo sapiens, UniProt P78545 1-371).
T7 sequence: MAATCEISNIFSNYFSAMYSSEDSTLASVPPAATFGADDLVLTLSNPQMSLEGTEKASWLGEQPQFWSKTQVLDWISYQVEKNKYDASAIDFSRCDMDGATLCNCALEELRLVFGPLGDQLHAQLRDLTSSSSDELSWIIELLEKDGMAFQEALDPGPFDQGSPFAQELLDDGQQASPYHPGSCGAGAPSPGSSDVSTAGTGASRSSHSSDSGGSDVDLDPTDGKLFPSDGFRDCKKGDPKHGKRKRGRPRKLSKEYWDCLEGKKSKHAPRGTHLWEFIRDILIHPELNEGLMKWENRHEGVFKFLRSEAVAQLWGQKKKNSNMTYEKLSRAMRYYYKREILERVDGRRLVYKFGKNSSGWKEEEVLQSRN
The method, boiled down: as §1

Assay [13] addresses ETV1 (Homo sapiens, UniProt P50549 1-477). The method in brief:
as §1

Assay [14] addresses T8, ERF (Homo sapiens, UniProt P50548 1-548).
T8 sequence: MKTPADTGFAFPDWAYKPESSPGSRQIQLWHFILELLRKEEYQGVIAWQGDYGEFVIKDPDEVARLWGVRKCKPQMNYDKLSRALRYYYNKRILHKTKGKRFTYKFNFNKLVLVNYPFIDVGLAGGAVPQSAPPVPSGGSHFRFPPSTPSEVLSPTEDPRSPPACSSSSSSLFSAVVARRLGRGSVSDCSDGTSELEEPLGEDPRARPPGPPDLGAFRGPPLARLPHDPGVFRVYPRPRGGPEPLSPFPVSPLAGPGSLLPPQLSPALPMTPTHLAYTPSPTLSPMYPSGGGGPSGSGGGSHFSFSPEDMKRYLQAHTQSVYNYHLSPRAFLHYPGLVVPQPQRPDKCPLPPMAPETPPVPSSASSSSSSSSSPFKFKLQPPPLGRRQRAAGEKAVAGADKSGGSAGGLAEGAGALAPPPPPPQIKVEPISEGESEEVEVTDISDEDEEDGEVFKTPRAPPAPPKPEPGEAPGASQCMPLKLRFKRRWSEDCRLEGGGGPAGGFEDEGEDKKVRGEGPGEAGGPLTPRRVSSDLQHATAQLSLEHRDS
The method, boiled down: as §1

In assay [15] the target is T9, ETV3L (Homo sapiens, UniProt Q6ZN32 1-361).
T9 sequence: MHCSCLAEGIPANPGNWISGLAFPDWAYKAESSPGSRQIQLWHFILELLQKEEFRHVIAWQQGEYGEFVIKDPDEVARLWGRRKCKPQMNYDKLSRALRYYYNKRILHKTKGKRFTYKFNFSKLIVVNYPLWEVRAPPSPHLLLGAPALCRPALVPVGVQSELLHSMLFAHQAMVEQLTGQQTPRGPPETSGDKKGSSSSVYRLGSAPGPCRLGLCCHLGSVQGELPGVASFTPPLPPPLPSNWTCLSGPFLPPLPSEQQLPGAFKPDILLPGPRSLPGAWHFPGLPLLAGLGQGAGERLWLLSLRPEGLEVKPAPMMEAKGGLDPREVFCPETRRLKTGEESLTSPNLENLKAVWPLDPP
The method in brief: as §1

Assay [16] deals with T10, ETS2 (Homo sapiens, UniProt P15036 1-469).
T10 sequence: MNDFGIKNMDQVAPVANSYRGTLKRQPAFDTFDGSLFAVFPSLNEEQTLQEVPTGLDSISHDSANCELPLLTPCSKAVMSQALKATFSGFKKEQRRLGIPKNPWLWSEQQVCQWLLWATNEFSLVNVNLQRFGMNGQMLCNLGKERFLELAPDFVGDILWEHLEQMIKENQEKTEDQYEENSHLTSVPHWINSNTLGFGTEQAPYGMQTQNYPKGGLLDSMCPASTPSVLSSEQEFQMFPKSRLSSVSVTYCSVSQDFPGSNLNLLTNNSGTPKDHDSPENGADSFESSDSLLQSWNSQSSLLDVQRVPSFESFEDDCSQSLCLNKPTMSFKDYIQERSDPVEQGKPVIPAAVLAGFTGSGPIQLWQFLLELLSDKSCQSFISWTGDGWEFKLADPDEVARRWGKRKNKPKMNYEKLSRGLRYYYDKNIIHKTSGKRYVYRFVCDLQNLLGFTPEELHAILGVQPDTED
The method in brief: as §1

The target of assay [17] is T11, ETV7 (Homo sapiens, UniProt Q9Y603 1-341).
T11 sequence: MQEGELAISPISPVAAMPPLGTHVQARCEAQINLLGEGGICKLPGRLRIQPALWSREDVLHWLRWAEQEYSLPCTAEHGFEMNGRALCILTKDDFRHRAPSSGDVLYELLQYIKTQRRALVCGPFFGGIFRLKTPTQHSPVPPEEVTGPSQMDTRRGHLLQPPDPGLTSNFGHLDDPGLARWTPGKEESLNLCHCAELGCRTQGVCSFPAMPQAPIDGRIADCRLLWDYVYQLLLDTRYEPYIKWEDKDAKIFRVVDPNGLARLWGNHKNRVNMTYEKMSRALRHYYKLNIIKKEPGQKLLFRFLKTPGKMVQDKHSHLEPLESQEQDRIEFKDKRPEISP
The method, boiled down:
as §1

For assay [18], the target named is T12, ETV3 (Homo sapiens, UniProt P41162-2 1-143).
T12 sequence: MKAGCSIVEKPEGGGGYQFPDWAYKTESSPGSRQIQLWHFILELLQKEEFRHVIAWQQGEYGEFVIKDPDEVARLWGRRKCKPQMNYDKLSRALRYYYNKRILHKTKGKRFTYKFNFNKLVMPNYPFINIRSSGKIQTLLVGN
The method, boiled down:
as §1

Assay [19] deals with ETV6 (Homo sapiens, UniProt P41212 1-452). The method in brief:
as §1

Sequence of ELF1 (P32519 whole entry): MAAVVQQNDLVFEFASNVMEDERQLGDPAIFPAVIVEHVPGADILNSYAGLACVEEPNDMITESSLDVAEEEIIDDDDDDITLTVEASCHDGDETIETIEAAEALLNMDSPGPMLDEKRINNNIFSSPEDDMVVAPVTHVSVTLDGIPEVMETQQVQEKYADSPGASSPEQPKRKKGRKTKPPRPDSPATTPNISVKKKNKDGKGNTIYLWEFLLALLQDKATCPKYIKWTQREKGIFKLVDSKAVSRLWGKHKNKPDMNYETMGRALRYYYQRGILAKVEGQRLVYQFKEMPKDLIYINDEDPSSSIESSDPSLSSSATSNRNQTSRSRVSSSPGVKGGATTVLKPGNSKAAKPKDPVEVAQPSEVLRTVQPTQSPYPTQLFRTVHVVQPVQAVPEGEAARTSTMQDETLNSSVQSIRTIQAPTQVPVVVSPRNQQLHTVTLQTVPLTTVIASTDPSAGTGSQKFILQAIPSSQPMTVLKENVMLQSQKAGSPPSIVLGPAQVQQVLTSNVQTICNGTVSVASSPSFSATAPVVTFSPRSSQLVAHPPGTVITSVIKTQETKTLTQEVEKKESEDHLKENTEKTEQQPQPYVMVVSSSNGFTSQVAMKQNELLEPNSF
Sequence of ETV1 (P50549 whole entry): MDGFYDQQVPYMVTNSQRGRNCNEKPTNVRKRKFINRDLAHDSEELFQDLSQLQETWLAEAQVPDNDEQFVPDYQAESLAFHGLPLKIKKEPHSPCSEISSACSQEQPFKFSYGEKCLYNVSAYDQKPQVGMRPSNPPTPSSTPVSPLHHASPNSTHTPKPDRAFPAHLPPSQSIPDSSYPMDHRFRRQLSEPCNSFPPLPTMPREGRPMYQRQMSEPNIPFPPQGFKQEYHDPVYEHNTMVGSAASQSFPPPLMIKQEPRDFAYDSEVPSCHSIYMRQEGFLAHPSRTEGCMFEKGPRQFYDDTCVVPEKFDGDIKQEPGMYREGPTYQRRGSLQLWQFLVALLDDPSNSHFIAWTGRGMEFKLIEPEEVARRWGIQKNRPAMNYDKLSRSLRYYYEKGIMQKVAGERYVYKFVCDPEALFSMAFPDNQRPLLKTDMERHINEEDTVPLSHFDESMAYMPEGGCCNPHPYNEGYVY
Sequence of ETV6 (P41212 whole entry): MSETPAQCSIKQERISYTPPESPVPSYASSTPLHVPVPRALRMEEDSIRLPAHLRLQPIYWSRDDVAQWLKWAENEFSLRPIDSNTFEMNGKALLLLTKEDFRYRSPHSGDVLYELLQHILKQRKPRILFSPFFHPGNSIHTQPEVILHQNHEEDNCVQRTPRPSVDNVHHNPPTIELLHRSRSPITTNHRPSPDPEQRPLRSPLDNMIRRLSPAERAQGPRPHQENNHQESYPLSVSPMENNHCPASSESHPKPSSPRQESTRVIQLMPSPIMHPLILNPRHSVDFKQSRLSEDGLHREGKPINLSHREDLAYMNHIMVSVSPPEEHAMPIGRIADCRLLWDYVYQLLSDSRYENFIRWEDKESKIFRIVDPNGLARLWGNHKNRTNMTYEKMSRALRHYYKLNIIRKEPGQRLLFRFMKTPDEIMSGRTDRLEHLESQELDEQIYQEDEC
Sequence of ETV5 (P41161 whole entry): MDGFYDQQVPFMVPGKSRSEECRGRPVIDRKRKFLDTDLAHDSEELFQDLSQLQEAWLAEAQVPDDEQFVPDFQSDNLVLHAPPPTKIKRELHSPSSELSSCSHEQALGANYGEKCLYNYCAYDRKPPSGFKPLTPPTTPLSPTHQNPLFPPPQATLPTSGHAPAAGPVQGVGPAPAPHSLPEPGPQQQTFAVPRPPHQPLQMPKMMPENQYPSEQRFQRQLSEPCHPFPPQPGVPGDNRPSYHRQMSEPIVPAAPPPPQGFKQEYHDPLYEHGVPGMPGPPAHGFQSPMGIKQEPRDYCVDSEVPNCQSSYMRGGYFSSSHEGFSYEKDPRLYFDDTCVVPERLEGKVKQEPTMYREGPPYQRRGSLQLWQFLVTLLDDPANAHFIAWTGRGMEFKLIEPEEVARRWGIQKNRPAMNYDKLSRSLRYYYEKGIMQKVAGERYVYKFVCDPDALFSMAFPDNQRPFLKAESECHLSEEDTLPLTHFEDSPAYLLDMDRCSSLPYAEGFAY
Sequence of ELF4 (Q99607 whole entry): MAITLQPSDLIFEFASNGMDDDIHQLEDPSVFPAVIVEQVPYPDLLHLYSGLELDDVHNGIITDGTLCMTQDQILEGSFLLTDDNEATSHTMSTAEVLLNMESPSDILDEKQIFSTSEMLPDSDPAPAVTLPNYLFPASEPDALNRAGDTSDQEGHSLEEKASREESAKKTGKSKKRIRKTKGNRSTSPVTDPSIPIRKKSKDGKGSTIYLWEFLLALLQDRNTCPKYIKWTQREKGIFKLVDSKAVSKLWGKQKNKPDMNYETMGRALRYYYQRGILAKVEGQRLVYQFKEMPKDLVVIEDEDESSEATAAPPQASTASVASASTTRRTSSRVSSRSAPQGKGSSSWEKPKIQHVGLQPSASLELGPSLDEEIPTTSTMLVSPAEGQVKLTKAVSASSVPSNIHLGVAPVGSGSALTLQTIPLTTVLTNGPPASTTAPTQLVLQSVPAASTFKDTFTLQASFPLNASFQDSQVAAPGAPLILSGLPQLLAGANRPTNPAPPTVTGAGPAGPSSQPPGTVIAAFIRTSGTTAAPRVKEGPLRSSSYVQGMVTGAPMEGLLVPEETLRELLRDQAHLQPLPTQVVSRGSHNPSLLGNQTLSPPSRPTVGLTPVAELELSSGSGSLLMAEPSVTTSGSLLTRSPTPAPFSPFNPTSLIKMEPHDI
Sequence of SPIB (Q01892 whole entry): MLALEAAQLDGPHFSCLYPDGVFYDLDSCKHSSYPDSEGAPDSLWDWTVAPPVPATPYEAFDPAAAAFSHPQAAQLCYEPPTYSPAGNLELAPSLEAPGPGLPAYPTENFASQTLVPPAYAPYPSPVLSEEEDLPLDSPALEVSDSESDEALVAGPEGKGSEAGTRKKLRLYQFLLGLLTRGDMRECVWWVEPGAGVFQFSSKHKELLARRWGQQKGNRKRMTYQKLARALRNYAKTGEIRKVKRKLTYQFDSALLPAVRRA

On to CCCCTA, for which the binding signal in assay [1] was 1.07 fold enrichment (6-mer frequency, TF over GST control); in assay [2] it was 1.05 fold enrichment (6-mer frequency, TF over GST control); in assay [3] it was 1.18 fold enrichment (6-mer frequency, TF over GST control); in assay [4] it was 1.17 fold enrichment (6-mer frequency, TF over GST control); in assay [5] it was 1.08 fold enrichment (6-mer frequency, TF over GST control); in assay [6], 1.08 fold enrichment (6-mer frequency, TF over GST control). In addition, the binding signal in [7] is 1.13 fold enrichment (6-mer frequency, TF over GST control); in [8], 1.07 fold enrichment (6-mer frequency, TF over GST control); in assay [9], 1.2 fold enrichment (6-mer frequency, TF over GST control); in assay [10], 1.3 fold enrichment (6-mer frequency, TF over GST control); in assay [11] it was 1.06 fold enrichment (6-mer frequency, TF over GST control); in [12], 1.3 fold enrichment (6-mer frequency, TF over GST control). Further, the binding signal in assay [13] is 1.07 fold enrichment (6-mer frequency, TF over GST control); in assay [14], 1.04 fold enrichment (6-mer frequency, TF over GST control); in assay [15] it was 1.13 fold enrichment (6-mer frequency, TF over GST control); in assay [16] it was 1.05 fold enrichment (6-mer frequency, TF over GST control); in assay [17], 1.06 fold enrichment (6-mer frequency, TF over GST control); in assay [18] it was 1.06 fold enrichment (6-mer frequency, TF over GST control). Also, the binding signal in assay [19] is 1.22 fold enrichment (6-mer frequency, TF over GST control).
